Data taken from PubChem BioAssay.

Assay: TLR3 IRF3 reporter activation blockers – cell-based, poly I:C stimulus, luciferase, 10K MLSCN set, primary screen (AID 602277)
Conditions: HEK293-TLR3 RL24 IRF3 luciferase reporter, at 10 µM, active compounds read high;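 active = inhibition of the reporter signal at or above 50%; inactive = inhibition below 50%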

inhibition, inactive:
CCc1nnc(NC(=O)OCc2ccccc2)s1 -43.4%
O=C(C1CC1)N(Cc1ccco1)c1nc(-c2ccccc2)cs1 -15.4%
Cc1ccccc1OCCN1C(=O)NC2(CCc3ccccc32)C1=O (stereo not given) 4.56%
COc1ccc(OC(C)C(=O)N2CC(C)OC(C)C2)cc1 (stereo not given) 30.8%
CCOC(=O)C(C)On1c(SC(C)C(=O)OCC)nc2ccccc2c1=O (stereo not given) 20%
O=C(COC(=O)Cc1cccc(C(F)(F)F)c1)NCC1CCCO1 (stereo not given) 2.06%
CCCc1[nH]nc2c1C(c1cccc(OC(=O)c3ccco3)c1)C(C#N)=C(N)O2 (stereo not given) 18%
CS(=O)(=O)N(CC(=O)N1CCN(c2cccc(Cl)c2)CC1)C1CCCCC1 0.307%
Clc1ccccc1OCc1nn2c(-c3ccncc3)nnc2s1 -3.24%
Cc1cccc(N2CCN(C(=O)c3cc4c(=O)[nH]c5ccccc5c4n3C)CC2)c1C -17.5%
N#CC(C(=O)C1CCCCC1)c1nc2ccccc2[nH]1 (stereo not given) -10.7%
Cc1nc2ccccc2c2oc(C(=O)NCc3ccccn3)cc12 -16.5%
COCCN(CC(=O)NC1CCCCC1)C(=O)CSc1nc2ccccc2o1 18.7%
Cc1ncoc1C(=O)Nc1cccc(Cl)c1C -46.1%
COc1cccc(OC)c1C(=O)N1CCOCC1 25.3%
COC(=O)c1ccccc1NC(=O)c1noc2c1CC(C(C)(C)C)CC2 (stereo not given) 4.53%
Cc1ccc(-c2cc(C(F)F)nc(NCc3cccnc3)n2)cc1 -13.6%
O=C(NCc1ccccc1)N1CCn2c(nc3ccccc32)C1 -7.43%
COc1ccc(CN(C)CC(=O)c2c(N)n(Cc3ccccc3)c(=O)n(C)c2=O)c(OC)c1 24.3%
Cc1nc(C)c(C(=O)Nc2ccc(Oc3ccccc3)cc2)o1 -128%
CCOc1ccc2nc(NC(=O)C(NS(=O)(=O)c3cccs3)C(C)C)sc2c1 (stereo not given) 20.4%
CC1CCN(CCCNC(=O)c2cn(C)c3ccc(S(=O)(=O)N4CCCC4)cc3c2=O)CC1 21.7%
COCCN1C(=O)C(=O)/C(=C(/O)c2cccc(OC)c2)C1c1ccncc1 (stereo not given) 15.1%
C[C@H](NC(=O)Nc1ccccc1F)C(=O)O 24.2%
Nc1c(Sc2ccccc2)c(=O)[nH]c(=O)n1Cc1ccccc1 -2.56%
Cc1ccc(C)c(Cn2c(=O)n(CCC(=O)NCc3ccco3)c(=O)c3sccc32)c1 16.1%
CCn1c(=S)sc2nc(C)sc21 15%
CC(C)(C)OC(=O)N1CCOCCOCCN(C(=O)OC(C)(C)C)CCOCCOCC1 6.47%
O=C(NC1CCCCC1)C(c1ccco1)N(Cc1cccnc1)C(=O)C1COc2ccccc2O1 (stereo not given) 35.6%
COC(=O)c1c(-c2ccc(F)cc2)noc1N -9.58%
Cn1ccnc1C(O)c1ccco1 (stereo not given) 13.2%
O=C(NCCN1CCOCC1)c1ccc2c(c1)N(Cc1ccccc1)C(=O)CS2 8.57%
N#CC1=C(N)n2c(s/c(=C\c3ccco3)c2=O)=C(C#N)C1c1ccco1 (stereo not given) 38%
c1ccc2c(c1)ccc1nnc(-c3ccc4c(c3)OCO4)n12 25.4%
COc1cccc(-c2cc(C(=O)Nc3cc(C)n(Cc4ccc(Cl)cc4)n3)no2)c1 -60.3%
CCC(C)n1[nH]c(=O)c2c(C)cc(C)nc21 (stereo not given) 15.3%
CN(CC(=O)Nc1ccncc1)S(=O)(=O)c1ccccc1 2.23%
CC(=O)Oc1cccc(/C=c2\sc3nc(-c4ccco4)nn3c2=O)c1 16.1%
Cn1c(=O)cc(OCC(=O)N2CCN(c3cccc(C(F)(F)F)c3)CC2)c2ccccc21 15.2%
C=CCc1cc(C(=O)N2CCCCC2)ccc1O -14%
